The test system of this experiment is FLT4. The arrangement: species or system human, MV4-11 + K-562 + COLO205 + SK-N-BE2 + OVCAR-8. Conditions: read-out: apparent Kd; compound concentrations:100 nM and 1000 nM (sheet 'Samples'); n = 1.
As to `CN(C)C/C=C/C(=O)Nc1ccc(C(=O)Nc2cccc(Nc3ncc(Cl)c(-c4c[nH]c5ccccc45)n3)c2)cc1` [THZ1], the potency estimated from few doses is 904 nM.

On to `COc1cc(OC)cc(-c2cc3cnc(N)nc3nc2NC(=O)NC(C)(C)C)c1` [PFE-PKIS_3], for which the potency estimated from few doses is 1380 nM.

As for `CCS(=O)(=O)c1ccc(OC)c(Nc2ncc(-c3cccc(-c4ccccc4F)c3)o2)c1` [GW678313X], the potency estimated from few doses is 423 nM.

Turning to `C[C@@H](Oc1cc(-n2cnc3cc(-c4cnn(C)c4)ccc32)sc1C(N)=O)c1ccccc1Cl` [GSK580432A], the potency estimated from few doses was 1610 nM.

The record behind these values is publication PMC11062922 (Nature Chemical Biology, 2023).
